Assay results: PubChem BioAssay (NCI)
Compounds without any hit were thinned out: in the full panel of roughly 79,000, 15% have a hit. The source made the active and inactive calls. Cut-off read from the data, not from the text of the source: active = growth inhibition above about 70%; inactive = the rest. Where a SMILES comes first, the peptide text is derived from it. The star is where a group is joined. Boc = CC(C)(C)OC(=O)*

Key:
[1] = NCI Yeast Anticancer Drug Screen. Data for the rad50 strain (AID 155);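 note: 0% = growth of vehicle-only cultures of the same strain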; conditions: S. cerevisiae rad50 strain growth inhibition; at 50.0 µM; hits give high values
Method in brief: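 Yeast carrying a defined DNA repair defect were exposed to test compounds, and growth was compared with vehicle-treated controls to give percent inhibition.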

[2] = NCI Yeast Anticancer Drug Screen. Data for the mec2-1 strain (AID 157); conditions: S. cerevisiae mec2-1 strain, at 50.0 µM, hits give high values
Method in brief: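 Compounds were applied to mec2-1 yeast cells. Their growth was then compared with that of vehicle-treated cultures to give growth inhibition.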

[3] = NCI Yeast Anticancer Drug Screen. Data for the sgs1 mgt1 strain (AID 161);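 note: 0% = growth of cultures given vehicle only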; conditions: S. cerevisiae sgs1 mgt1 strain, at 50.0 µM, hits give high values
Method in brief: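 This yeast growth screen uses a strain with defined DNA-repair lesions; compound-treated growth is compared with vehicle-treated growth.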

[4] = NCI Yeast Anticancer Drug Screen. Data for the cln2 rad14 strain (AID 165);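 note: 0% = growth equal to vehicle treated cultures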; conditions: S. cerevisiae cln2 rad14 strain, at 50.0 µM, hits give high values
Method in brief: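 Strain: cln2 rad14 yeast, altered in cell cycle control and DNA damage repair. Read-out: growth inhibition vs vehicle.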

[5] = NCI Yeast Anticancer Drug Screen. Data for the bub3 strain (AID 167); conditions: S. cerevisiae bub3 mutant strain, at 50.0 µM, hits give high values
Method in brief: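 Compounds were applied to a genetically altered yeast strain carrying a cell-cycle control defect. Growth inhibition was scored against vehicle-treated controls.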

[6] = NCI Yeast Anticancer Drug Screen. Data for the mlh1 rad18 strain (AID 175); conditions: S. cerevisiae mlh1 rad18 strain growth inhibition; at 50.0 µM; hits give high values
Method in brief: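 A repair-deficient yeast strain is exposed to test compound, and growth is scored relative to vehicle-treated controls.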

Measured: growth inhibition

OCC1OC(O)C(N=Cc2ccc3c(c2)OCO3)C(O)C1O (stereo unspecified)
inactive: [1] 13.7% | [2] -14.6% | [3] -14.2% | [4] 1.45% | [5] -20.6% | [6] -19.9%

O=C(Nc1ccc(Cl)c(Cl)c1)C1C(=O)N(c2ccc(Cl)c(Cl)c2)C(=O)/C1=N\O (stereo unspecified)
inactive: [1] 24.4% | [2] -4.3% | [3] 11.2% | [4] 16.9% | [5] -3.3% | [6] 22.8%

c1ccc2c(c1)-c1ccccc1C2N1CCCC1
inactive: [1] 14.2% | [2] 14.8% | [3] 4.2% | [4] 10.4% | [5] -0.85% | [6] -7.9%

C1CCC(C(C2CCCCC2)C2CCCCC2)CC1
inactive: [1] -16.9% | [2] -0.65% | [3] -8.6% | [4] 28% | [5] -4.3% | [6] -11.3%

Cc1ccc2c(c1)C(C)(C)CCC2
inactive: [1] -2.1% | [2] -18.4% | [3] -18.4% | [4] -59.6% | [5] -9.1% | [6] 4.95%

CC(C)c1cccc(C(C)C)c1N1C(=O)C(=O)C(c2nc3ccccc3s2)C(=O)C1=O
inactive: [1] -11.7% | [2] -17.1% | [3] -7.65% | [4] -10% | [5] 1.55% | [6] -12.2%

O=C(O)c1cccc(/C=N/O)c1O
inactive: [1] -16.9% | [2] -3.25% | [3] -6.45% | [4] -10.5% | [5] 7.75% | [6] 8.55%

O=C1NN=C(C2CCCCC2)C12CCCCC2
inactive: [1] 8.05% | [2] -2.85% | [3] 1.3% | [4] 2.85% | [5] 5.45% | [6] -8.4%

C=C1CN2CCc3c([nH]c4ccccc34)C2CC1CC(=O)N(C)C (stereo unspecified)
inactive: [1] -33.5% | [2] -26.7% | [3] -24.4% | [4] -1.15% | [5] -32% | [6] -9.65%

COC(=O)C1(Cc2ccccc2)Cc2ccccc2C1=O (stereo unspecified)
inactive: [1] -3.1% | [2] 3% | [3] 37.7% | [4] 33.9% | [5] 39.2% | [6] -3%

CC(C)OC(=S)SCC(=O)c1ccc(-c2ccccc2)cc1
inactive: [1] 1.7% | [2] 17.5% | [3] 21.3% | [4] -2.45% | [5] 30.9% | [6] 8.75%

CS(=O)(=O)N/N=C1/C=C2C/C(=N\NS(C)(=O)=O)C=C2C1
inactive: [1] 27.6% | [2] -0.7% | [3] 47.5% | [4] 30.2% | [5] -1.2% | [6] 43.7%

C/C(=C/c1ccccc1)C(F)F
inactive: [1] 3.9% | [2] -5.7% | [3] -13% | [4] -7.45% | [5] -11.6% | [6] 8.75%

CN1CCN(C(=S)N(C)C(=O)c2ccc(Cl)cc2)CC1
inactive: [1] 13.3% | [2] -20.1% | [3] -20.3% | [4] 19.1% | [5] -22.9% | [6] -9.65%

Cc1nn(C(=O)CC(=O)Nc2ccccc2Cl)c(C)c1N=Nc1ccccc1Cl
inactive: [1] -11.3% | [2] 1.8% | [3] -29.1% | [4] 35.1% | [5] -8.55% | [6] -23.1%

COC1=C(N)C(=O)c2nc(-c3nc(C(=O)O)c(C)c(Br)c3N)ccc2C1=O
active: [1] 89.3% | [2] 92.2% | [3] 84.9% | [4] 89.2% | [5] 80.5% | [6] 92.7%

NC(Cc1ccc(O)c(O)c1)C(=O)OCc1ccccc1 (stereo unspecified)
inactive: [1] 67.6% | [2] 60.7% | [3] 68.8% | [4] 58.4% | [5] 38.5% | [6] 65.8%

Cn1c(=O)sc2ccccc21
inactive: [1] 19.4% | [2] -18.2% | [3] 14.3% | [4] 15.1% | [5] -8.8% | [6] 25.6%

NC(=O)CCN(CCC(N)=O)CCC(N)=O
inactive: [1] -9.25% | [2] 7.1% | [3] -3.3% | [4] -24.9% | [5] -4.15% | [6] -12.9%

CCCCCCCCCCCCCCCCN (tested in a mixture with another compound)
inactive: [1] 29.9% | [2] -11.1% | [3] 7.9% | [4] -24.1% | [5] 26.5% | [6] 17.4%

OCC(CN1CCCCC1)(CN1CCCCC1)CN1CCCCC1
inactive: [1] -47.8% | [2] -68.7% | [3] -14.6% | [4] -7.05% | [5] -5.2% | [6] -32.4%

NS(=O)(=O)N1CN(S(N)(=O)=O)CN(S(N)(=O)=O)C1
inactive: [1] -3.4% | [2] 4.1% | [3] 2.65% | [4] -18.6% | [5] 9.75% | [6] 13.4%

O=C1OC(c2ccc(Cl)cc2)=N/C1=C\c1c(Cl)cccc1Cl
inactive: [1] 6.9% | [2] -1.3% | [3] 11.9% | [4] 11.9% | [5] 5.9% | [6] -13.7%

COC(=O)CC(NC(=O)C(Cc1cncn1C(=O)OCc1ccccc1)NC(=O)OCc1ccccc1)C(=O)O (stereo unspecified)
inactive: [1] 10.2% | [2] 3.25% | [3] 0.45% | [4] 6.8% | [5] 0.05% | [6] -4.55%

COC(=O)C(Cc1c[nH]c2ccccc12)NC(=O)C(Cc1c[nH]c2ccccc12)NC(=O)C(Cc1c[nH]c2ccccc12)NC(=O)C(Cc1c[nH]c2ccccc12)NC(=O)OC(C)(C)C (stereo unspecified) (Boc-WWWW-OMe; configuration not given here)
inactive: [1] 3.35% | [2] -4.65% | [3] -2.05% | [4] 23.4% | [5] 4.65% | [6] 6.2%

O=C(/C=C(\Cl)c1ccc2c(c1)OCO2)OC/C=C\c1ccc2c(c1)OCO2
inactive: [1] 30.9% | [2] 9.55% | [3] 25.1% | [4] 20.3% | [5] -7.4% | [6] 19.2%

O=S(=O)(O)c1cccc2ccc(O)cc12
inactive: [1] -4.05% | [2] -4.1% | [3] -2.05% | [4] -36.8% | [5] -11.1% | [6] 43.6%

Nc1ccn(C2CC3OCC3O2)c(=O)n1 (stereo unspecified)
inactive: [1] -13.2% | [2] 24.9% | [3] -1.25% | [4] -5.7% | [5] 0.95% | [6] 0.65%

COc1ccc(/C=C/C(=O)c2cc(C(=O)O)c(OC)cc2OC)cc1OC
inactive: [1] 4% | [2] -6.45% | [3] 22.4% | [4] 14.2% | [5] 17.9% | [6] -20.8%

Cc1cc2c3c(nc2c2cc[nH]c(C)c12)CCCC3
active: [1] 88.2% | [2] 92% | [3] 92% | [4] 91.7% | [5] 90.8% | [6] 91%

N#Cc1ccc(-c2nc3ccc(Cl)cc3[nH]2)cc1
inactive: [1] -47.9% | [2] -31% | [3] -13.7% | [4] 6.7% | [5] -30.9% | [6] -21.9%

c1ccc2c(c1)SCCCSCCSCCCS2
inactive: [1] -15.2% | [2] -0.65% | [3] 8.1% | [4] 5.05% | [5] 20.6% | [6] 2.6%

Cc1onc(-c2ccccc2)c1C(=O)N1CCCN2C(=O)c3ccccc3C21 (stereo unspecified)
inactive: [1] -0.3% | [2] -11.1% | [3] 15.8% | [4] 2% | [5] 22.3% | [6] 15.8%

COc1cc(OC)c(-c2cc(C(=O)O)c3cc4ccccc4cc3n2)c(OC)c1
inactive: [1] 18.2% | [2] 23.2% | [3] 24.1% | [4] 16.7% | [5] 21.6% | [6] 32%

CC(=O)Nc1ccc(/C=C2\C(=O)Nc3ccccc32)cc1
inactive: [1] -15.4% | [2] -20.1% | [3] -23% | [4] -11.8% | [5] -8.5% | [6] -5.9%

COC(=O)CC(c1ccc(OC)cc1)c1cc2c(cc1OC)OCO2 (stereo unspecified)
inactive: [1] 3.45% | [2] 3.75% | [3] 2.75% | [4] 7.5% | [5] 18.3% | [6] 15.5%

CCc1c(Cc2[nH]c(C=O)c(C)c2CC)[nH]c(C=O)c1C
inactive: [1] 6.85% | [2] -11.9% | [3] 11.2% | [4] -1.05% | [5] 5.45% | [6] 3.8%

CC/C=N/Nc1ccc([N+](=O)[O-])cc1[N+](=O)[O-]
inactive: [1] 15.6% | [2] -9.1% | [3] 4.6% | [4] 3.3% | [5] 1.6% | [6] 22.6%

COCC/C=C/CCl
inactive: [1] -8.75% | [2] -22.6% | [3] -8.35% | [4] -8.95% | [5] -7.65% | [6] 5.1%

CN(C)c1ccc(C(=O)c2ccc([N+](=O)[O-])cc2)cc1
inactive: [1] -1.6% | [2] -10% | [3] 0.5% | [4] 6.3% | [5] -4.95% | [6] -8.25%

COc1ccc(/C=C/C(=O)c2ccc(F)cc2)cc1
inactive: [1] 8.85% | [2] -16.4% | [3] -12.4% | [4] -35.4% | [5] -6.5% | [6] 10.2%
